In PubChem BioAssay AID1159580 (chemical genetic matrix, 2015):
About 2,000 (36%) of roughly 5,500 compounds were called active. Not shown: some 18% with an inconclusive outcome. Rule as the data show it: active = normalized growth mostly below about 0.91 (no sharp cut-off); inconclusive = no clear call, values can overlap the other calls; inactive = mostly above about 0.92. This is one part of the list.

Assay: chemical genetic growth profiling, strain panel (AID 1159580);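 also: tested at 20 µM; growth read once vehicle control cultures reached saturation at 30 °C; 1 = growth at the plate median or of vehicle wells; lower values mean less growth of the strain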
Details: S. cerevisiae deletion strains, growth OD
[1] = locus YAL013W, strain DEP1, hits give low values
[2] = locus YAL040C, strain CLN3, hits give low values
[3] = locus YCL061C, strain MRC1 (second series), hits give low values
[4] = locus YDR150W, strain NUM1, hits give low values
[5] = locus YDR363W, strain ESC2, hits give low values
[6] = locus YER002W, strain NOP16, hits give low values
[7] = locus YGR078C, strain PAC10, hits give low values
[8] = locus YMR307W, strain GAS1, hits give low values
[9] = locus YNL175C, strain NOP13, hits give low values
[10] = locus YNL197C, strain WHI3, hits give low values
[11] = locus YNL224C, strain SQS1, hits give low values
[12] = locus YNL322C, strain KRE1, hits give low values
[13] = locus YOR083W, strain WHI5 (second series), hits give low values
[14] = locus YPL055C, strain LGE1, hits give low values
[15] = locus YPL241C, strain CIN2, hits give low values
[16] = locus YJR075W, strain HOC1, hits give low values
[17] = locus YMR263W, strain SAP30, hits give low values

Measured: normalized growth

OC[C@H]1O[C@@H](n2cnc3c(N[C@H]4CC5CCC4C5)ncnc32)[C@H](O)[C@@H]1O (stereo partly drawn)
inactive: [1] 1 | [2] 1.02 | [3] 1.01 | [4] 1.01 | [5] 1 | [6] 1.02 | [7] 1.03 | locus YGR229C, strain SMI1, hits give low values 0.938 | [8] 0.999 | locus YNL128W, strain TEP1, hits give low values 0.992 | [9] 1.01 | [10] 0.994 | [11] 0.974 | [12] 1.01 | [13] 1.04 | [14] 1.03 | [15] 1.01

CCCn1c(=O)c2[nH]c(C3CCCC3)nc2n(CCCOC(=O)c2ccc(S(=O)(=O)F)cc2)c1=O
inactive: [1] 0.992 | [2] 0.987 | [3] 1.01 | [5] 0.998 | [6] 1 | [7] 1.02 | [16] 0.994 | [17] 0.999 | [9] 1.01 | [10] 1 | [11] 1.01 | [13] 0.995 | [14] 1.01

CCOC(=O)C1C(c2cccnc2)C(C(=O)OCC)C(O)(C(F)(F)F)NC1(O)C(F)(F)F (stereo not drawn)
inactive: [1] 1 | locus YBR229C, strain ROT2, hits give low values 1 | locus YCL061C, strain MRC1, hits give low values 1.02 | locus YDL101C, strain DUN1, hits give low values 1 | [4] 0.985 | locus YEL061C, strain CIN8, hits give low values 0.985 | [7] 1.01 | locus YHR030C, strain SLT2, hits give low values 1.01 | locus YHR087W, strain rtc3, hits give low values 1.01 | locus YJR043C, strain POL32, hits give low values 0.996 | [16] 1.03 | locus YKL190W, strain CNB1, hits give low values 1.01 | locus YLR039C, strain RIC1, hits give low values 1.05 | locus YLR058C, strain SHM2 (second series), hits give low values 1.01 | locus YLR085C, strain ARP6, hits give low values 1.01 | locus YLR262C, strain YPT6, hits give low values 1.02 | locus YML094W, strain GIM5, hits give low values 0.965 | locus YMR219W, strain ESC1, hits give low values 1.01 | [17] 1.04 | [8] 0.995 | locus YNL153C, strain GIM3, hits give low values 1.01 | locus YNL298W, strain CLA4 (second series), hits give low values 1 | [12] 0.994 | locus YNR030W, strain Alg12, hits give low values 1 | locus YOL006C, strain TOP1, hits give low values 0.963 | [14] 1 | [15] 1.02 | locus YPR135W, strain CTF4, hits give low values 0.982
